According to the supplement of paper PMC10849652:
Targets with a hit are over-represented here; the source holds about 7,900 in all. About 0.6% of all pairs of compound and target were hits.

Experiments:
Assay in all cases: log2 fold change, soluble protein after heating vs DMSO (PISA); higher = thermal stabilisation; K562 cells, 10 uM, 30 min; active = over 0.2 and 3.5 SD of the protein, either way, in both replicates (recomputed)
bafetinib = compound: Cc1ccc(NC(=O)c2ccc(CN3CC[C@H](N(C)C)C3)c(C(F)(F)F)c2)cc1Nc1nccc(-c2cncnc2)n1 [bafetinib]
Outline: (§1)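 K562 cells at 2×10^6 cells/mL were treated with 10 μM compound for 30 min. Aliquots were heated for 3 min across 48°C-58°C, pooled, and extracted in PBS with 0.5% NP-40 at 4°C; soluble protein was the supernatant after 21,000xg for 90 min. Soluble protein was quantified by TMTpro 16plex LC-MS/MS with channel sums equalised, and reported as log2 fold change in thermal stability against DMSO controls, with values from duplicates.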

[1] = compound: Cc1cccc(CC(=O)N2CCc3c2ccc(-c2cn(C)c4ncnc(N)c24)c3F)n1
Outline: as §1

nilotinib = compound: Cc1cn(-c2cc(NC(=O)c3ccc(C)c(Nc4nccc(-c5cccnc5)n4)c3)cc(C(F)(F)F)c2)cn1 [nilotinib]
Outline: as §1

[2] = compound: Cc1nc(Nc2n[nH]c3c2CN(C(=O)N[C@H](CN(C)C)c2ccccc2)C3(C)C)c2sccc2n1
Outline: as §1

dasatinib = compound: Cc1nc(Nc2ncc(C(=O)Nc3c(C)cccc3Cl)s2)cc(N2CCN(CCO)CC2)n1 [dasatinib]
Outline: as §1

[3] = compound: Cc1ncc(-c2ccnc(Nc3ccc(S(C)(=O)=O)cc3)n2)n1C(C)C
Outline: as §1

[4] = compound: Cn1cc(-c2ccc3c(c2)CCN3C(=O)Cc2cccc(C(F)(F)F)c2)c2c(N)ncnc21
Outline: as §1

[5] = compound: Cn1cc(-c2ccc3nnc(C(F)(F)c4ccc5ncccc5c4)n3n2)cn1
Outline: as §1

tipifarnib = compound: Cn1cncc1[C@@](N)(c1ccc(Cl)cc1)c1ccc2c(c1)c(-c1cccc(Cl)c1)cc(=O)n2C [tipifarnib]
Outline: as §1

mubritinib = compound: FC(F)(F)c1ccc(/C=C/c2nc(COc3ccc(CCCCn4ccnn4)cc3)co2)cc1 [mubritinib]
Outline: as §1

[6] = compound: NC(=O)Nc1cc(-c2cccc(F)c2)sc1C(=O)N[C@H]1CCCNC1
Outline: as §1

[7] = compound: NC(=O)c1cnc(N[C@@H]2CCCC[C@@H]2N)nc1Nc1cccc(-n2nccn2)c1
Outline: as §1

[8] = compound: NC1(c2ccc(-c3nc4ccn5c(=O)[nH]nc5c4cc3-c3ccccc3)cc2)CCC1
Outline: as §1

[9] = compound: NCC(=O)Nc1ccc(-n2nc(C(F)(F)F)cc2-c2ccc3c(ccc4ccccc43)c2)cc1
Outline: as §1

entinostat = compound: Nc1ccccc1NC(=O)c1ccc(CNC(=O)OCc2cccnc2)cc1 [entinostat]
Outline: as §1

vorinostat = compound: O=C(CCCCCCC(=O)Nc1ccccc1)NO [vorinostat]
Outline: as §1

citarinostat = compound: O=C(CCCCCCNC(=O)c1cnc(N(c2ccccc2)c2ccccc2Cl)nc1)NO [citarinostat]
Outline: as §1

silmitasertib = compound: O=C(O)c1ccc2c(c1)nc(Nc1cccc(Cl)c1)c1ccncc12 [silmitasertib]
Outline: as §1

[10] = compound: O=C1NC(=O)C(c2cnc3ccccn23)=C1c1cn2c3c(cc(F)cc13)CN(C(=O)N1CCCCC1)CC2
Outline: as §1

[11] = compound: c1cc(OCCN2CCCCC2)cc(-c2n[nH]c3ccc(-c4nnc[nH]4)cc23)c1
Outline: as §1

Measured: log2 fold change

SPECC1 (UniProt Q5M775)
inactive: bafetinib -0.102 | [1] -0.1 | nilotinib -0.108 | [2] -0.133 | dasatinib -0.067 | [3] 0.063 | [4] -0.035 | [5] 0.089 | tipifarnib 0.028 | mubritinib 0.044 | [6] -0.126 | [7] -0.053 | [8] -0.124 | [9] -0.132 | entinostat -0.007 | vorinostat 0 | citarinostat -0.213 | silmitasertib 0.08 | [10] -0.06 | [11] -0.091

SUPT16H (UniProt Q9Y5B9)
inactive: bafetinib 0.006 | [1] 0.049 | nilotinib 0.011 | [2] -0.088 | dasatinib -0.269 | [3] -0.103 | [4] 0.073 | [5] 0.108 | tipifarnib -0.088 | mubritinib 0.047 | [6] -0.017 | [7] -0.111 | [8] -0.183 | [9] -0.158 | entinostat 0.207 | vorinostat 0.178 | citarinostat 0.198 | silmitasertib 0.109 | [10] -0.227 | [11] 0.025

SLC25A4 (UniProt P12235)
UniProt P12235, sequence (P12235 whole entry, looked up): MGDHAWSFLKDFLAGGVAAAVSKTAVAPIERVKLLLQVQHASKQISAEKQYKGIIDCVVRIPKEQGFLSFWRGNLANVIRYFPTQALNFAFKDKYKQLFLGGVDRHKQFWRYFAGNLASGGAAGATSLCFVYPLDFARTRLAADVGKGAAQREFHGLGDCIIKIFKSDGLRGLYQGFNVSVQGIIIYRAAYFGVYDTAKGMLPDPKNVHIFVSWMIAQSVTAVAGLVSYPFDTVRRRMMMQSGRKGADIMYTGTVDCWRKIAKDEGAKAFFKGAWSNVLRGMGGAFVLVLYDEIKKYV
inactive: bafetinib -0.027 | [1] -0.097 | nilotinib -0.004 | [2] -0.03 | dasatinib 0.033 | [3] -0.014 | [4] 0.022 | [5] -0.005 | tipifarnib 0.026 | mubritinib -0.024 | [6] -0.012 | [7] -0.035 | [8] -0.056 | [9] -0.006 | entinostat -0.019 | vorinostat -0.12 | citarinostat -0.021 | silmitasertib 0.009 | [10] -0.025 | [11] -0.002

SSX2 (UniProt Q16385)
inactive: bafetinib -0.098 | [1] -0.011 | nilotinib 0.003 | [2] -0.061 | dasatinib 0.014 | [3] -0.042 | [4] -0.039 | [5] 0.012 | tipifarnib -0.015 | mubritinib -0.048 | [6] -0.049 | [7] -0.094 | [8] -0.02 | [9] -0.057 | entinostat -0.054 | vorinostat -0.022 | citarinostat -0.025 | silmitasertib 0.011 | [10] -0.098 | [11] 0.033

TARS2 (UniProt Q9BW92)
UniProt Q9BW92, sequence (Q9BW92 whole entry, looked up): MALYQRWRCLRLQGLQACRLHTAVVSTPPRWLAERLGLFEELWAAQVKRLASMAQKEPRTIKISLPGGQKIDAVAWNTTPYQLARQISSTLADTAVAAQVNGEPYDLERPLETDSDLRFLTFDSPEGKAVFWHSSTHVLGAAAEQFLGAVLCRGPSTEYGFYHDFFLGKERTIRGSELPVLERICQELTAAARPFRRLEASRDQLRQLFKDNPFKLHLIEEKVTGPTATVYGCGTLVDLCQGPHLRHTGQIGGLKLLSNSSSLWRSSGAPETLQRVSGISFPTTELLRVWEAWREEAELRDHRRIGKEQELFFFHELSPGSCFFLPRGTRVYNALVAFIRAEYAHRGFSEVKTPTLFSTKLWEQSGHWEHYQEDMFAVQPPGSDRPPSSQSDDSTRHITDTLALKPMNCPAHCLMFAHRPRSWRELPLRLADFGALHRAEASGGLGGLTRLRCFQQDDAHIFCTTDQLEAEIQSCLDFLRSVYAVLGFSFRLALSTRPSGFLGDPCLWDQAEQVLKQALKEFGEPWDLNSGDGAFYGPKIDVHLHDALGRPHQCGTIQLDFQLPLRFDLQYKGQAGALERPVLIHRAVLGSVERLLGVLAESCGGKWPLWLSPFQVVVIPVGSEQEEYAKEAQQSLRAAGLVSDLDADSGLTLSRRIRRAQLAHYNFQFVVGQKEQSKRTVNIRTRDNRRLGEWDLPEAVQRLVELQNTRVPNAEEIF
active: [8] -0.27
inactive: bafetinib -0.081 | [1] 0.114 | nilotinib -0.094 | [2] -0.003 | dasatinib -0.055 | [3] 0 | [4] 0.084 | [5] 0.022 | tipifarnib -0.119 | mubritinib 0.013 | [6] 0.008 | [7] -0.018 | [9] -0.031 | entinostat 0.011 | vorinostat -0.051 | citarinostat 0.038 | silmitasertib -0.005 | [10] -0.057 | [11] -0.008

TARBP1 (UniProt Q13395)
UniProt Q13395, sequence (Q13395 whole entry, looked up): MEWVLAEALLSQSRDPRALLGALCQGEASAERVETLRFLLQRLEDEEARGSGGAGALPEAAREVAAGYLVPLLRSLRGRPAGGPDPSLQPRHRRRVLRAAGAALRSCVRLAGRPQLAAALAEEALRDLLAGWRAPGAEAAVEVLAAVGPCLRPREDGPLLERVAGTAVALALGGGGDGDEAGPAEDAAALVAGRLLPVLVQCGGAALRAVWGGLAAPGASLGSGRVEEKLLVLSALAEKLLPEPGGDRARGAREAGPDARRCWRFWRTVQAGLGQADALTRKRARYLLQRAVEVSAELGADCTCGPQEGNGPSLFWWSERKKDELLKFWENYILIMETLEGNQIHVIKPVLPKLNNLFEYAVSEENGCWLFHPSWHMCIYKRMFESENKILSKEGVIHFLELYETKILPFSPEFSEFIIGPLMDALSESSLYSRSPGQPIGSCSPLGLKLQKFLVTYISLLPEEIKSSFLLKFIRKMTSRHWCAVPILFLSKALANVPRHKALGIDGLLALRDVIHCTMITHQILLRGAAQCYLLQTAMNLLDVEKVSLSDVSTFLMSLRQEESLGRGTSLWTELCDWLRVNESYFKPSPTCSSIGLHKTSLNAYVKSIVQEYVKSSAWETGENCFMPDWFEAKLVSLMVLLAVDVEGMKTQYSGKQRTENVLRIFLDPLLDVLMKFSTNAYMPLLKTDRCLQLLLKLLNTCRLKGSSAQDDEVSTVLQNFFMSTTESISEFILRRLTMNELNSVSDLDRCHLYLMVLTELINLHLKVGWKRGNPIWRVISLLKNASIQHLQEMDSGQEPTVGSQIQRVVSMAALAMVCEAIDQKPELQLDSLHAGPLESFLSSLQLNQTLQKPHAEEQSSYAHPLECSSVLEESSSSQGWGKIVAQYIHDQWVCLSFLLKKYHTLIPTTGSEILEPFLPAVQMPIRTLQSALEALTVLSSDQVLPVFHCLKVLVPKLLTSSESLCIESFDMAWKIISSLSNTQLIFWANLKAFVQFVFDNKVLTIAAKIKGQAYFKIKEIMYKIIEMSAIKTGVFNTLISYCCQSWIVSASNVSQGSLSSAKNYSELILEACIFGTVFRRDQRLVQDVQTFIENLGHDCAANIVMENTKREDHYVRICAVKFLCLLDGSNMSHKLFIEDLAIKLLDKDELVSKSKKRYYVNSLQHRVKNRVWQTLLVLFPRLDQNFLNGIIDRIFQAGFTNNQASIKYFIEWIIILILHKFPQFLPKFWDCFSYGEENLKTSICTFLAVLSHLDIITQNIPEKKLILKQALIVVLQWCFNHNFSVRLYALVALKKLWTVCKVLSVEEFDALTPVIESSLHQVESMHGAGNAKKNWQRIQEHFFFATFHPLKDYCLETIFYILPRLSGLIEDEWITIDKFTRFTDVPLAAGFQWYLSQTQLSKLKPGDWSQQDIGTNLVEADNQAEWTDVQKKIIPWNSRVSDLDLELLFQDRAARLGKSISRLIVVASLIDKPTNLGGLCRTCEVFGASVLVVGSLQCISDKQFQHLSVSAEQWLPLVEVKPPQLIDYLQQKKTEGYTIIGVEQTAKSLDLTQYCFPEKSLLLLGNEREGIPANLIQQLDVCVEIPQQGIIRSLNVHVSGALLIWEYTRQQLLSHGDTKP
inactive: bafetinib -0.022 | [1] 0.005 | nilotinib 0.019 | [2] 0.081 | dasatinib -0.058 | [3] -0.026 | [4] 0.116 | [5] -0.013 | tipifarnib 0.036 | mubritinib -0.055 | [6] -0.033 | [7] 0.048 | [8] -0.027 | [9] 0.014 | entinostat -0.044 | vorinostat 0.003 | citarinostat 0.079 | silmitasertib 0.034 | [10] 0.053 | [11] 0

SLIRP (UniProt Q9GZT3)
inactive: bafetinib -0.156 | [1] -0.099 | nilotinib 0.118 | [2] -0.027 | dasatinib -0.134 | [3] -0.073 | [4] 0.131 | [5] 0.075 | tipifarnib 0.031 | mubritinib -0.044 | [6] -0.121 | [7] -0.106 | [8] -0.041 | [9] -0.062 | entinostat 0.127 | vorinostat -0.055 | citarinostat 0.023 | silmitasertib -0.016 | [10] -0.129 | [11] -0.129

TIMM21 (UniProt Q9BVV7)
UniProt Q9BVV7, sequence (Q9BVV7 whole entry, looked up): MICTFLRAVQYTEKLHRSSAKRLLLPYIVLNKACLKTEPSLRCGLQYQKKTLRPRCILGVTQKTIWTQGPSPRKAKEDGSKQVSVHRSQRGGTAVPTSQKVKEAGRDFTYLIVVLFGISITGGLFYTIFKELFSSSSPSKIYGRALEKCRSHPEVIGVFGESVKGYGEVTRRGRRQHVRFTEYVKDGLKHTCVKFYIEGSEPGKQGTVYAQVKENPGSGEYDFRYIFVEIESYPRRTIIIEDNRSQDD
inactive: bafetinib -0.149 | [1] 0.058 | nilotinib -0.011 | [2] -0.014 | dasatinib 0.011 | [3] -0.003 | [4] 0.025 | [5] 0.074 | tipifarnib 0.055 | mubritinib -0.011 | [6] -0.041 | [7] -0.055 | [8] -0.087 | [9] -0.047 | entinostat -0.015 | vorinostat 0.04 | citarinostat 0.052 | silmitasertib 0.024 | [10] -0.016 | [11] -0.016

SSR4 (UniProt P51571)
inactive: bafetinib -0.011 | [1] -0.057 | nilotinib -0.001 | [2] 0.021 | dasatinib -0.028 | [3] -0.005 | [4] 0.067 | [5] 0.026 | tipifarnib -0.063 | mubritinib 0.003 | [6] 0.032 | [7] -0.013 | [8] -0.011 | [9] 0.023 | entinostat -0.011 | vorinostat 0 | citarinostat 0.019 | silmitasertib -0.029 | [10] 0.004 | [11] -0.056

TFR2 (UniProt Q9UP52)
inactive: [1] -0.012 | nilotinib 0.012 | [2] -0.074 | dasatinib 0.006 | [3] -0.026 | [4] -0.019 | [5] 0.054 | tipifarnib 0.025 | mubritinib 0.041 | [6] -0.039 | [7] -0.004 | [9] 0.007 | entinostat 0.007 | vorinostat 0.002 | citarinostat 0.033 | silmitasertib -0.001 | [10] -0.035 | [11] -0.067
active: bafetinib -0.226 | [8] -0.601

SUGP1 (UniProt Q8IWZ8)
UniProt Q8IWZ8, sequence (Q8IWZ8 whole entry, looked up): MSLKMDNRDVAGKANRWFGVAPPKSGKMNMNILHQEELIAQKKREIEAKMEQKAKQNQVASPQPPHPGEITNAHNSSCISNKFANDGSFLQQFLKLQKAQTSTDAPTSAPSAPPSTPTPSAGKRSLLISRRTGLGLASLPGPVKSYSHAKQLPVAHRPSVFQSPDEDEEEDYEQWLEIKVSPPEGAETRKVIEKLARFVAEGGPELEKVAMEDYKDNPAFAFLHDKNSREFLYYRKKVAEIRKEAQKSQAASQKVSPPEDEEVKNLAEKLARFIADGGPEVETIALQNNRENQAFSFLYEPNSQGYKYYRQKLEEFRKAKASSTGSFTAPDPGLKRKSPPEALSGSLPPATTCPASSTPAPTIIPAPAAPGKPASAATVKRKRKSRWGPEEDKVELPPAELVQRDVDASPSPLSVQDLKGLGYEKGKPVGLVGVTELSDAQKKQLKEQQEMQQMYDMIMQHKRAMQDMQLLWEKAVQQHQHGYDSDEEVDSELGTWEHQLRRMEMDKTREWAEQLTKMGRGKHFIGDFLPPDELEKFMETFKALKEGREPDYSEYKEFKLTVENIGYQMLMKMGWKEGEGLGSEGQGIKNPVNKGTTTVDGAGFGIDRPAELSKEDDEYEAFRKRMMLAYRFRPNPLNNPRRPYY
inactive: bafetinib -0.033 | [1] 0.012 | nilotinib -0.019 | [2] -0.058 | dasatinib -0.139 | [3] -0.043 | [4] 0.08 | [5] -0.012 | tipifarnib -0.007 | mubritinib 0.063 | [6] 0 | [7] -0.05 | [8] -0.073 | [9] -0.071 | entinostat 0.054 | vorinostat 0.077 | citarinostat 0.074 | silmitasertib 0.101 | [10] -0.065 | [11] 0.045

TEX264 (UniProt Q9Y6I9)
UniProt Q9Y6I9, sequence (Q9Y6I9 whole entry, looked up): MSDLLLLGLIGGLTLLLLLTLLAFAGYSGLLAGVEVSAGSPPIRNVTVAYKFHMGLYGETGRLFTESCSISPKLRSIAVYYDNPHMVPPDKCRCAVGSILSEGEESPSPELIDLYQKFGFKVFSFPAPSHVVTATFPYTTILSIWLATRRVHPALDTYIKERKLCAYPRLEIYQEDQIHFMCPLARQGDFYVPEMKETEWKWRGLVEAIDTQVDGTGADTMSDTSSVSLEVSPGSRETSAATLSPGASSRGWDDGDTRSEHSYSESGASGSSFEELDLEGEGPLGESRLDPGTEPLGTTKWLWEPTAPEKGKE
inactive: bafetinib 0.391 | [1] 0.007 | nilotinib 0.241 | [2] 0.111 | dasatinib 0.265 | [4] 0.047 | [5] 0.114 | tipifarnib -0.006 | mubritinib 0.047 | [7] -0.001 | [8] 0.215 | [9] -0.033 | entinostat 0.006 | vorinostat -0.012 | citarinostat -0.054 | silmitasertib 0.02 | [10] -0.093 | [11] 0.515
active: [3] 0.845 | [6] 0.548

SP100 isoform 4 (UniProt P23497)
inactive: bafetinib -0.047 | [1] -0.056 | nilotinib -0.02 | [2] -0.061 | dasatinib -0.054 | [3] -0.057 | [4] 0.02 | [5] 0.026 | tipifarnib -0.087 | mubritinib 0.043 | [6] 0.03 | [7] -0.007 | [8] -0.025 | [9] -0.039 | entinostat 0.007 | vorinostat -0.046 | citarinostat -0.011 | silmitasertib 0.059 | [10] -0.051 | [11] 0.02

TM9SF2 (UniProt Q99805)
inactive: bafetinib -0.056 | [1] 0.008 | nilotinib 0.025 | [2] -0.072 | dasatinib -0.013 | [3] 0.041 | [4] 0.023 | [5] 0.036 | tipifarnib 0.009 | mubritinib -0.006 | [6] 0.026 | [7] 0.006 | [8] -0.138 | [9] -0.022 | entinostat -0.006 | vorinostat 0.006 | citarinostat -0.003 | silmitasertib 0.002 | [10] -0.057 | [11] -0.062

SRPRA (UniProt P08240)
UniProt P08240, sequence (P08240 whole entry, looked up): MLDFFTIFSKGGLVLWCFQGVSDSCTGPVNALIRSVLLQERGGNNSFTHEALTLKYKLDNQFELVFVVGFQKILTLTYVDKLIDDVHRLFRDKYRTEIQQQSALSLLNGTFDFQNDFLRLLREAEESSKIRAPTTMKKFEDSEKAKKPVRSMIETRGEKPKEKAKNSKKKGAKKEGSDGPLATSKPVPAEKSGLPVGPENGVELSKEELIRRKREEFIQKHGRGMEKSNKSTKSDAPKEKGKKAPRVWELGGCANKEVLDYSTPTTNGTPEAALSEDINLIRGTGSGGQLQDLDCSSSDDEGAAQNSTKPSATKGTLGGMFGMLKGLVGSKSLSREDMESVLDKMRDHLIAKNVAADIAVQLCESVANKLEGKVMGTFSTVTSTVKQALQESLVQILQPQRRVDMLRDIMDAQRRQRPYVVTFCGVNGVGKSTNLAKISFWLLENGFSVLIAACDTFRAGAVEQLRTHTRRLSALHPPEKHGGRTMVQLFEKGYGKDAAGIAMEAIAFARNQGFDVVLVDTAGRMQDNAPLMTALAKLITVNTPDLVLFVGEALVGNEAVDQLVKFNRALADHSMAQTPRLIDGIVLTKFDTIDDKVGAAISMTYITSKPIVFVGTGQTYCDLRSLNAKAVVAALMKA
inactive: bafetinib 0.143 | [1] 0.138 | nilotinib 0.066 | [2] 0.04 | dasatinib -0.105 | [3] 0.123 | [4] 0.054 | [5] -0.037 | tipifarnib -0.141 | [6] -0.03 | [7] 0.017 | [8] -0.049 | [9] -0.045 | entinostat 0.02 | vorinostat 0.033 | citarinostat 0 | silmitasertib 0.021 | [10] 0.008 | [11] 0.015
active: mubritinib 0.227

SNX2 (UniProt O60749)
UniProt O60749, sequence (O60749 whole entry, looked up): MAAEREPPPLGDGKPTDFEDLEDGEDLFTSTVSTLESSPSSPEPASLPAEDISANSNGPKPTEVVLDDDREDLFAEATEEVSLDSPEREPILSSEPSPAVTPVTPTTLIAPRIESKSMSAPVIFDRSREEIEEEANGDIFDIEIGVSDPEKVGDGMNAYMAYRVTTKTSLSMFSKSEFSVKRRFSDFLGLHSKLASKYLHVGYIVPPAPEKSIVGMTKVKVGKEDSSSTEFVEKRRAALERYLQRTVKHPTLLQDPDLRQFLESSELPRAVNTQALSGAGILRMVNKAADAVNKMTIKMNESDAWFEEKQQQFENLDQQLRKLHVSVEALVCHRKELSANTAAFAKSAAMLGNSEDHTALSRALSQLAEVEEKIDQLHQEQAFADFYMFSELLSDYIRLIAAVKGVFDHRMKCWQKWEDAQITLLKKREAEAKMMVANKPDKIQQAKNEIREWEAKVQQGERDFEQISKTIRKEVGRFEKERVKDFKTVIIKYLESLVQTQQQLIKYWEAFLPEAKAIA
inactive: bafetinib -0.153 | [1] 0.088 | nilotinib -0.168 | [2] 0 | dasatinib -0.134 | [3] -0.275 | [4] 0.101 | [5] 0.021 | tipifarnib -0.056 | mubritinib 0.044 | [6] -0.001 | [7] -0.204 | [8] -0.146 | [9] 0 | entinostat 0.092 | vorinostat 0.093 | citarinostat 0.062 | silmitasertib -0.068 | [10] -0.044 | [11] -0.082
